# Source: PMC7862700, “An all-to-all approach to the identification of sequence-specific readers for epigenetic DNA modifications on cytosine”
# Tests used:
# Test in all cases: DAPPL (digital affinity profiling via proximity ligation, sequencing); 10 mM Tris-HCl pH 7.5, 50 mM NaCl, 1 mM DTT, 4% glycerol, room temperature, 30 min; GST-TFs on glutathione beads, 16-mer random dsDNA library, 0.1% formaldehyde crosslink after washing; high values mean tight binding
# Settings in all cases: protein: recombinant; tags: N-terminal GST; dsDNA, one strand shown
# FLI1 = biological target: T1, FLI1 (Homo sapiens, UniProt Q01543 1-452)
# T1 sequence: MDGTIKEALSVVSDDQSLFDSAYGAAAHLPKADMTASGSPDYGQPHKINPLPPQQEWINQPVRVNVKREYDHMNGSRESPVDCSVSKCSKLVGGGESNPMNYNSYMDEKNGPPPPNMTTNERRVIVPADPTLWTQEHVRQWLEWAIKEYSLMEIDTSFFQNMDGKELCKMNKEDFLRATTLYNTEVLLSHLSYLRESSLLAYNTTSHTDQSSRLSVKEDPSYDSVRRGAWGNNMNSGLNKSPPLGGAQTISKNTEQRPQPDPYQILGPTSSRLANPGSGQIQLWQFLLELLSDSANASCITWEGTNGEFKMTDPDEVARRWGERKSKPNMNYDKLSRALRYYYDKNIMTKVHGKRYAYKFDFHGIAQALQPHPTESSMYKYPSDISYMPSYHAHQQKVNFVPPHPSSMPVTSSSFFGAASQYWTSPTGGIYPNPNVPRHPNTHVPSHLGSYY
# Procedure, shortened: (§1)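 GST fusions of human transcription factors were expressed in yeast and captured with glutathione beads. Once given DNA barcodes and pooled alongside a tag-only sample, they were incubated for 30 min at room temperature with 200 nmole of a random double-stranded 16-mer DNA library in Tris/NaCl/DTT/glycerol buffer, then washed, crosslinked (0.1% formaldehyde), proximity-ligated, PCR-amplified and sequenced on an Illumina NextSeq500. The binding signal of each hexamer is its read frequency for a factor divided by its frequency for the tag-only sample.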
# ELK1 = biological target: T2, ELK1 (Homo sapiens, UniProt P19419 1-428)
# T2 sequence: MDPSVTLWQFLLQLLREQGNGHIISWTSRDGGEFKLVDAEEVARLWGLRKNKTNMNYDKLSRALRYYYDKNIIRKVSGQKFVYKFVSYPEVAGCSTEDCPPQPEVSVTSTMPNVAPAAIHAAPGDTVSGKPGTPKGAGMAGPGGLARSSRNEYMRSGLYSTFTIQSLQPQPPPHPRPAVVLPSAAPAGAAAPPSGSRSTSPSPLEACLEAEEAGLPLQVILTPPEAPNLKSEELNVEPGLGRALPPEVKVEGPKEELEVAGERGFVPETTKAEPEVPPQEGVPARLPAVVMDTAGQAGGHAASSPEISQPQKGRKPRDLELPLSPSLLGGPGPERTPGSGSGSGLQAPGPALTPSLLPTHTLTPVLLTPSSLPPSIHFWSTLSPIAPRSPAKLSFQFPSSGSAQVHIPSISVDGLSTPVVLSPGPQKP
# Procedure, shortened: as §1
# GABPA = biological target: T3, GABPA (Homo sapiens, UniProt Q06546 1-454)
# T3 sequence: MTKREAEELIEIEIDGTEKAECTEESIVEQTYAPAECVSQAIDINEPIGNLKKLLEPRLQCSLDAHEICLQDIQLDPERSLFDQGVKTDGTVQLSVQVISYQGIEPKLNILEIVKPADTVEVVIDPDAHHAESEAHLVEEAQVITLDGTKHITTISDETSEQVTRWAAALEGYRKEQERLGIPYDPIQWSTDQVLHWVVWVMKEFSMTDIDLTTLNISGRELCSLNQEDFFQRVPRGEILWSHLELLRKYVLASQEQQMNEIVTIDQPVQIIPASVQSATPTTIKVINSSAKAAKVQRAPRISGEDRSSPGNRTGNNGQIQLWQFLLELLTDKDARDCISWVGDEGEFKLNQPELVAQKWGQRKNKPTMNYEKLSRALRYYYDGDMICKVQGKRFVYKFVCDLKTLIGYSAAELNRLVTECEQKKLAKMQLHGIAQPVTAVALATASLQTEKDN
# Procedure, shortened: as §1
# ERG = biological target: T4, ERG (Homo sapiens, UniProt P11308 1-479)
# T4 sequence: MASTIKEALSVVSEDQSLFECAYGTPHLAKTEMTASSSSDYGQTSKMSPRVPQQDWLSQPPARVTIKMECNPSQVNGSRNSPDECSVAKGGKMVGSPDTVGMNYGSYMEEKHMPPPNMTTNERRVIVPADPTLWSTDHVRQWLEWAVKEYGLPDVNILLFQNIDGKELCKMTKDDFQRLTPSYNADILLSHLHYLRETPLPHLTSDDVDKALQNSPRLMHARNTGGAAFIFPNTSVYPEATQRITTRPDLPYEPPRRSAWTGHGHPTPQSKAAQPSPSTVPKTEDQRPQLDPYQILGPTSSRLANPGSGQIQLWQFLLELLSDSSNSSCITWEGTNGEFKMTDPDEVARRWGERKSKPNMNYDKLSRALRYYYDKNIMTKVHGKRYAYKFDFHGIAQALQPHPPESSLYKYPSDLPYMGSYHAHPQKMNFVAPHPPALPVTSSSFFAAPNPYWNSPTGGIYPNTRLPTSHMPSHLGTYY
# Procedure, shortened: as §1
# ELF1 = ELF1 (Homo sapiens, UniProt P32519 1-619)
# Sequence of ELF1 (P32519 whole entry): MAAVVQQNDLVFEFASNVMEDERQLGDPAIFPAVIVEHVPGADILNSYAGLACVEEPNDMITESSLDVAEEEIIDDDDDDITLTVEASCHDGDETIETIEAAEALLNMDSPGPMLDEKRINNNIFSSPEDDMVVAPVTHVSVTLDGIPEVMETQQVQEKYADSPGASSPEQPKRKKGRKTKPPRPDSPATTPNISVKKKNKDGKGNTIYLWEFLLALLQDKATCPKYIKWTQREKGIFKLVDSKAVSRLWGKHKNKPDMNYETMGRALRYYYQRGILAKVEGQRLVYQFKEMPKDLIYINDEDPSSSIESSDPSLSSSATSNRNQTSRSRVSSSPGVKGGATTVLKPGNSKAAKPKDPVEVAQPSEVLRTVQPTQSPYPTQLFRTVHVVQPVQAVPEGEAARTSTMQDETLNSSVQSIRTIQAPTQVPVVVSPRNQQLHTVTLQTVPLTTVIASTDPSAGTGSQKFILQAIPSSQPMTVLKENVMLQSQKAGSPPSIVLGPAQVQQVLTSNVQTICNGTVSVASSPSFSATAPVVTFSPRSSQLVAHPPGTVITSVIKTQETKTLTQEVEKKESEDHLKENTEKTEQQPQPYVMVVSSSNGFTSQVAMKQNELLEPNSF
# Procedure, shortened: as §1
# EHF = biological target: T5, EHF (Homo sapiens, UniProt Q9NZC4 1-300)
# T5 sequence: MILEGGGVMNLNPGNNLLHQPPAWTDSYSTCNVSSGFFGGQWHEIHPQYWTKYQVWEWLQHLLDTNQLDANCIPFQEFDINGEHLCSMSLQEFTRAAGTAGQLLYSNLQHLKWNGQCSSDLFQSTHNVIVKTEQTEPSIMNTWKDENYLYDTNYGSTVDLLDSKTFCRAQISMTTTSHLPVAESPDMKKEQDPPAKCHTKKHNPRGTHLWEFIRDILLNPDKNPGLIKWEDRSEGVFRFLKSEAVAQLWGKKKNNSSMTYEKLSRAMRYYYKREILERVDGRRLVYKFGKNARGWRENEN
# Procedure, shortened: as §1
# SPI1 = SPI1 (Homo sapiens, UniProt P17947 1-270)
# Procedure, shortened: as §1
# SPIB = SPIB (Homo sapiens, UniProt Q01892 1-262)
# Sequence of SPIB (Q01892 whole entry): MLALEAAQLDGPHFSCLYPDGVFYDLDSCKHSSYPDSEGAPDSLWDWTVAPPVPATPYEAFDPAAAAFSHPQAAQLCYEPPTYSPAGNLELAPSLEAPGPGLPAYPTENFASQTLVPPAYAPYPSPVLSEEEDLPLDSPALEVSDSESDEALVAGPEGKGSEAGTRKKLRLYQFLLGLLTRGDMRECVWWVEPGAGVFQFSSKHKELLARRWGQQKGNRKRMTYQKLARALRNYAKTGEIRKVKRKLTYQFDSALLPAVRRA
# Procedure, shortened: as §1
# ELK3 = biological target: T6, ELK3 (Homo sapiens, UniProt P41970 1-407)
# T6 sequence: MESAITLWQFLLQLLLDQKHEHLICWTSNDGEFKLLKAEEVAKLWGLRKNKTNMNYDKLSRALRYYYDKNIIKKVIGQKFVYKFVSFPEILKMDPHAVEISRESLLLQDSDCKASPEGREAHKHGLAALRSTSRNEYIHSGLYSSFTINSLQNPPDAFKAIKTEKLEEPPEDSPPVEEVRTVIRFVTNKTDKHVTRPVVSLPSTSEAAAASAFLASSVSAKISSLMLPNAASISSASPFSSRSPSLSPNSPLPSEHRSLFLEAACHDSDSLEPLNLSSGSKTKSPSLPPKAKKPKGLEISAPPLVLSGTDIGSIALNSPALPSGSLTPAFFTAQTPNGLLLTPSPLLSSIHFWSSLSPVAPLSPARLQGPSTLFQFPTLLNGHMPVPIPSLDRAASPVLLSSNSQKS
# Procedure, shortened: as §1
# FEV = biological target: T7, FEV (Homo sapiens, UniProt Q99581 1-238)
# T7 sequence: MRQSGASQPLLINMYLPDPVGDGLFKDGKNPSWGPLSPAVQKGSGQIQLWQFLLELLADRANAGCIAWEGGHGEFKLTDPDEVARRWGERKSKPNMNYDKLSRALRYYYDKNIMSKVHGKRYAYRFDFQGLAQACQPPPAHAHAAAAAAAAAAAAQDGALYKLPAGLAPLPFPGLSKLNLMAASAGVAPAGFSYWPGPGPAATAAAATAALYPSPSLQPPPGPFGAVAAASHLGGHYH
# Procedure, shortened: as §1
# ETV5 = ETV5 (Homo sapiens, UniProt P41161 1-510)
# Sequence of ETV5 (P41161 whole entry): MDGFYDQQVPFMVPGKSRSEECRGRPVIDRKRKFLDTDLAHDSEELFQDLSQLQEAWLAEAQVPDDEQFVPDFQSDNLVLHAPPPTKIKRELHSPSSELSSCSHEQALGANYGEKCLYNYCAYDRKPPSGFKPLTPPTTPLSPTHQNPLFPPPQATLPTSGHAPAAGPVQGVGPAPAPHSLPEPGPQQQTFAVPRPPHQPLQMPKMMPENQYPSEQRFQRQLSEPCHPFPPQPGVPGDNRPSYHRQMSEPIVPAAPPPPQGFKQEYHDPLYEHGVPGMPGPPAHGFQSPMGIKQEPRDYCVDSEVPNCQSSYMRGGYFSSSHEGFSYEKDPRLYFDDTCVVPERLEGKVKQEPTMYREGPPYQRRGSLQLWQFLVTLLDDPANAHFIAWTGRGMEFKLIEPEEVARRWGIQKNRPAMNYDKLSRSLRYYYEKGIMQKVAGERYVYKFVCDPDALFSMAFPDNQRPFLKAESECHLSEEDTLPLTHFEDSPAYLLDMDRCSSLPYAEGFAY
# Procedure, shortened: as §1
# ELF4 = ELF4 (Homo sapiens, UniProt Q99607 1-663)
# Sequence of ELF4 (Q99607 whole entry): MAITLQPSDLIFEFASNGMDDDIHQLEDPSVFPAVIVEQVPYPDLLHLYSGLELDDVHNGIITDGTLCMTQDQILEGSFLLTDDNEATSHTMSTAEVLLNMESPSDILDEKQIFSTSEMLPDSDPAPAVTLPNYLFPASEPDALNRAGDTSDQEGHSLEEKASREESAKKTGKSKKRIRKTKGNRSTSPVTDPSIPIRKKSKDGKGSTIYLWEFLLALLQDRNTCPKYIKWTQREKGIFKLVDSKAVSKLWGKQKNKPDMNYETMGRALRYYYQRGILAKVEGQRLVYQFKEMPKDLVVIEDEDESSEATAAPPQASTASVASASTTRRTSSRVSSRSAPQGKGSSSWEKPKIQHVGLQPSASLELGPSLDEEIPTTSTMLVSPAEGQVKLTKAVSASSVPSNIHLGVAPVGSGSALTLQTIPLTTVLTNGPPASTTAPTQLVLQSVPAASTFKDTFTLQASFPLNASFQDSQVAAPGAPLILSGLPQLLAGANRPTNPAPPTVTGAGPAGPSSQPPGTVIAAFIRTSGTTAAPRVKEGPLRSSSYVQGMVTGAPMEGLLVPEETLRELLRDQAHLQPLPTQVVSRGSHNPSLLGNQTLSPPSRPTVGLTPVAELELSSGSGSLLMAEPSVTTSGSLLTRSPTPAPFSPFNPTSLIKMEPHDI
# Procedure, shortened: as §1
# ETV1 = ETV1 (Homo sapiens, UniProt P50549 1-477)
# Sequence of ETV1 (P50549 whole entry): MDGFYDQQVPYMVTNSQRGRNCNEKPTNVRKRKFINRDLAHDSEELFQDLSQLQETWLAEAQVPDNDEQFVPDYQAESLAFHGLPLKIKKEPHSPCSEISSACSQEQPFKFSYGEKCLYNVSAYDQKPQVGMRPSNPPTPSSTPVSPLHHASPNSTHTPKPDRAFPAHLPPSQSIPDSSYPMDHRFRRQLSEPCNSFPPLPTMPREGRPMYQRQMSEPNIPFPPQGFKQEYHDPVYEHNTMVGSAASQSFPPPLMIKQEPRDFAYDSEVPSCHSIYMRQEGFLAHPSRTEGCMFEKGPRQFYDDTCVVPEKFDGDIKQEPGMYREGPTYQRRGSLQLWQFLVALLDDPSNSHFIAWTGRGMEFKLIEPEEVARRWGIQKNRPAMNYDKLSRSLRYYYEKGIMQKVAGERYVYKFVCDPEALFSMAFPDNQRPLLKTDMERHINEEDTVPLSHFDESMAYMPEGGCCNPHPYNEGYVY
# Procedure, shortened: as §1
# ERF = biological target: T8, ERF (Homo sapiens, UniProt P50548 1-548)
# T8 sequence: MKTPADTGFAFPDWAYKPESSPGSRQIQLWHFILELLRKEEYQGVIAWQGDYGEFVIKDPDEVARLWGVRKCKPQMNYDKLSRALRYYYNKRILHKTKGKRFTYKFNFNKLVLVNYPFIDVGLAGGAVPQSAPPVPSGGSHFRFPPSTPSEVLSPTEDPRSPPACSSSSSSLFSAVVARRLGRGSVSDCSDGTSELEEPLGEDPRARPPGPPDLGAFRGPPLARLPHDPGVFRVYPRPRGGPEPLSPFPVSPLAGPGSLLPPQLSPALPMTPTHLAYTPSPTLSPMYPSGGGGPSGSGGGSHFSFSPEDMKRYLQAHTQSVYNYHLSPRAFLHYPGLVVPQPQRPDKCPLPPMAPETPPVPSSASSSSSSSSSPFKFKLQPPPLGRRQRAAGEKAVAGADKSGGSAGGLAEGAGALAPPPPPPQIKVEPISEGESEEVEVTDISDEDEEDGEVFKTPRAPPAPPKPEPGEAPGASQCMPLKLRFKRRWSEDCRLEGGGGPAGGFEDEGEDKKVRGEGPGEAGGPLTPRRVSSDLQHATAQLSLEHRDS
# Procedure, shortened: as §1
# ETV3L = biological target: T9, ETV3L (Homo sapiens, UniProt Q6ZN32 1-361)
# T9 sequence: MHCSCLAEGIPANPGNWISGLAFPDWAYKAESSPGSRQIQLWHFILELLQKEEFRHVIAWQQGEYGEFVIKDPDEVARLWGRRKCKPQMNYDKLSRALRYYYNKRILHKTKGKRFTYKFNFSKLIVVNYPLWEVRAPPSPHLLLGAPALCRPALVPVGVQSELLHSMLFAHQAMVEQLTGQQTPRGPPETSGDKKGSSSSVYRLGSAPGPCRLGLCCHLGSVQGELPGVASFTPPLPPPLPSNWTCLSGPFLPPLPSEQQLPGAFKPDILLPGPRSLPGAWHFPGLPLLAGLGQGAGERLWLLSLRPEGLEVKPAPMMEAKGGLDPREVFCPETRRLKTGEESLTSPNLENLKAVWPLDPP
# Procedure, shortened: as §1
# ETS2 = biological target: T10, ETS2 (Homo sapiens, UniProt P15036 1-469)
# T10 sequence: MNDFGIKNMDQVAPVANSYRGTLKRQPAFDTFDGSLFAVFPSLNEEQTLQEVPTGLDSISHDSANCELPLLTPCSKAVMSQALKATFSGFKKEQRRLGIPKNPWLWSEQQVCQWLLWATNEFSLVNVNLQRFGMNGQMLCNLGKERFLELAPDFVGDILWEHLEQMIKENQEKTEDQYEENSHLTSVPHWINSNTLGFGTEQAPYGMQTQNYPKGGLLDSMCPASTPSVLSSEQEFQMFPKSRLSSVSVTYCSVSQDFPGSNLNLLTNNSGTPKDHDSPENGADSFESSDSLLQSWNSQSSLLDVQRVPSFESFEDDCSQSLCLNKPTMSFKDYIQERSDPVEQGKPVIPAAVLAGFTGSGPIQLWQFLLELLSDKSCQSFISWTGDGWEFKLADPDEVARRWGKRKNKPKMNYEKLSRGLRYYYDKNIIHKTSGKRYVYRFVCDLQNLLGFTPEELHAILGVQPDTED
# Procedure, shortened: as §1
# ELF5 = biological target: T11, ELF5 (Homo sapiens, UniProt Q9UKW6-2 1-255)
# T11 sequence: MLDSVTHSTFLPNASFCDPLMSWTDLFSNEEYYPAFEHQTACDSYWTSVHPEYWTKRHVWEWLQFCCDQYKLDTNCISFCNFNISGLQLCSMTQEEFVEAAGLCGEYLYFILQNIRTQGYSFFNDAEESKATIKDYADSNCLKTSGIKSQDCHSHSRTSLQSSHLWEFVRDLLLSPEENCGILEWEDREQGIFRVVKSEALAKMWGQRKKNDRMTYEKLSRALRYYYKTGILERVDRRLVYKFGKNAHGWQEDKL
# Procedure, shortened: as §1
# ETV3 = biological target: T12, ETV3 (Homo sapiens, UniProt P41162-2 1-143)
# T12 sequence: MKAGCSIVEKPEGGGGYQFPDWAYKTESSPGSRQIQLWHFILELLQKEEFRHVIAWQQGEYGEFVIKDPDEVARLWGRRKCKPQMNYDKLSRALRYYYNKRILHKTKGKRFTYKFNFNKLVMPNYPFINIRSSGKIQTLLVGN
# Procedure, shortened: as §1
# ETV6 = ETV6 (Homo sapiens, UniProt P41212 1-452)
# Sequence of ETV6 (P41212 whole entry): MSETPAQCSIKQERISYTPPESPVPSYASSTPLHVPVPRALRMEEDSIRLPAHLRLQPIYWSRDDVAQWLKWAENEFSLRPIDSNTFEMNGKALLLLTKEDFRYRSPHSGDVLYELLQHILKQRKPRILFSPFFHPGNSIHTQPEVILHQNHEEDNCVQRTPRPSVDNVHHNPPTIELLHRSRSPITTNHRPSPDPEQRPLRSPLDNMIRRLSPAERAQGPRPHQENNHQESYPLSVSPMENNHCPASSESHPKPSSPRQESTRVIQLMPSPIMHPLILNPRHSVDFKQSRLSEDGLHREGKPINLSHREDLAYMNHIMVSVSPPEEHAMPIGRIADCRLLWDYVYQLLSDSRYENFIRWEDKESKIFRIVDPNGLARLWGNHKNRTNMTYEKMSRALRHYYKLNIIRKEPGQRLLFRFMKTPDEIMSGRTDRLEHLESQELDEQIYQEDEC
# Procedure, shortened: as §1
sequence,measurement,setting,value
GTACCC,binding signal,FLI1,"1.08 fold enrichment (6-mer frequency, TF over GST control)"
same,binding signal,ELK1,"1.05 fold enrichment (6-mer frequency, TF over GST control)"
same,binding signal,GABPA,"1.07 fold enrichment (6-mer frequency, TF over GST control)"
same,binding signal,ERG,"1.05 fold enrichment (6-mer frequency, TF over GST control)"
same,binding signal,ELF1,"1.12 fold enrichment (6-mer frequency, TF over GST control)"
same,binding signal,EHF,"1.16 fold enrichment (6-mer frequency, TF over GST control)"
same,binding signal,SPI1,"1.16 fold enrichment (6-mer frequency, TF over GST control)"
same,binding signal,SPIB,"1.07 fold enrichment (6-mer frequency, TF over GST control)"
same,binding signal,ELK3,"1.12 fold enrichment (6-mer frequency, TF over GST control)"
same,binding signal,FEV,"1.05 fold enrichment (6-mer frequency, TF over GST control)"
same,binding signal,ETV5,"1.17 fold enrichment (6-mer frequency, TF over GST control)"
same,binding signal,ELF4,"1.06 fold enrichment (6-mer frequency, TF over GST control)"
same,binding signal,ETV1,"1.11 fold enrichment (6-mer frequency, TF over GST control)"
same,binding signal,ERF,"1.13 fold enrichment (6-mer frequency, TF over GST control)"
same,binding signal,ETV3L,"1.16 fold enrichment (6-mer frequency, TF over GST control)"
same,binding signal,ETS2,"1.12 fold enrichment (6-mer frequency, TF over GST control)"
same,binding signal,ELF5,"1.01 fold enrichment (6-mer frequency, TF over GST control)"
same,binding signal,ETV3,"1.06 fold enrichment (6-mer frequency, TF over GST control)"
same,binding signal,ETV6,"1.13 fold enrichment (6-mer frequency, TF over GST control)"
